What was measured:
Assay in all cases: PBM binding z-score (relative to random genomic background probes); higher = stronger binding; sequences stand for … in GC…GCGATTGACAGCGTAGAATGAAGG
[1] = system: RARb homodimer (NR concentration 270 nM)
Outline: (§1)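 The probes on custom Agilent 4×180K protein-binding microarrays were double-stranded, with 34-nt variable regions bearing direct-repeat seeds, single-nucleotide variants, half-site ablations and random human genomic background sequences. Incubation lasted 1 h with ligand-free nuclear receptor dimers in PBS pH 7.4, 2% milk, 0.02% Triton X-100, 1 mM DTT, 0.2 mg/mL BSA and 0.4 mg/ml salmon testes DNA. Antibodies against each partner (one per run) detected bound dimers, and fluorescence scans were regression-normalized. Binding z-scores take the random background probes as reference.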

[2] = system: RARg:RXRa (NR concentration 270 nM, RXRa partner concentration 90 nM)
Outline: as §1

[3] = system: RARg homodimer (NR concentration 270 nM)
Outline: as §1

[4] = system: RXRa DBDmut IVT, anti-RXR (DBD mutation: RXRa K156A/R161A, NR concentration 90 nM)
Outline: as §1

[5] = system: RXRa homodimer (NR concentration 180 nM)
Outline: as §1

[6] = system: THRa:RXRa (NR concentration 90 nM, RXRa partner concentration 90 nM)
Outline: as §1

[7] = system: THRa homodimer (NR concentration 90 nM)
Outline: as §1

[8] = system: VDR:RXRa (NR concentration 270 nM, RXRa partner concentration 90 nM)
Outline: as §1

[9] = system: VDR homodimer (NR concentration 270 nM)
Outline: as §1

Sequence	PBM binding z-score [1]	PBM binding z-score [2]	PBM binding z-score [3]	PBM binding z-score [4]	PBM binding z-score [5]	PBM binding z-score [6]	PBM binding z-score [7]	PBM binding z-score [8]	PBM binding z-score [9]
CCTTACGGGTGACTGACAGGTTATAGCATTTGGA	0.601	1.07	0.559	0.115	0.941	0.72	-0.154	0.132	-0.209
ACTTACGGGTCAACGAGGTTATAGCGCGCGTATA	3.76	5.67	5.32	2.92	6.24	4.09	0.869	7.58	4.01
AGAACGAGGACAATGAGTTGATAGCACGGGTGGC	0.202	0.444	1.06	1.31	0.454	2.19	1.15	1.75	2.33
CGTCAAAGTTCAAGGTATCGTAACAGAAAGCAGC	3.49	4.96	5.95	4.18	3.95	1.94	-0.0941	3.74	3.17
GCTAGTTGGTCAGCAAAAGGTCACACACCGGTCG	5.34	5.94	5.62	-0.0302	6.14	3.41	1.55	4.13	1.55
CCGACTGGGGTAAAGGTTACCATACTCAGTACGA	1.83	2.51	1.44	0.246	3.27	2.05	-0.0216	1.18	0.207
CGTGCAAGGTCAAAGGTCAGTGAAGAGATGACGG	5.61	8.84	8.41	4.08	10.3	4.91	2.23	6.7	3.9
TCAGTCAGGTGAAGGTAACTCAGGTACGCAGTCG	0.729	0.735	0.793	0.667	0.742	2.32	1.34	0.652	-0.131
CCGACTGGGGCAGTAAGGTTACCATACCATCCGG	1.56	0.667	0.917	-1.01	0.78	1.87	1.08	0.907	0.0425
TGTAGCAGGCCAGAGGGTCACTCAAGAGGTACGG	2.85	2.8	2.7	-1.32	2.64	1.59	-0.464	1.46	0.427
TCGACTAGGTTAGGGGCATTCAGAATGGCGTCGA	0.889	0.355	0.408	0.884	0.798	1.03	0.253	0.465	0.473
CCTAACAGGCCAATCTGGGTCACTCAAGGCTTGA	2.38	1.47	1.75	0.498	0.758	3.85	0.717	1.04	0.191
CCCCGGAGGACAACAGGAGGTCAGAGCTGCCAGA	3.5	3.66	3.24	-0.883	2.21	2.94	1.39	1.91	1.77
CCATACAGGTGAAAGGTAACTCAGTCTGGTACGC	0.92	1.41	0.917	0.261	2.32	1.08	0.069	0.988	-0.101
TCGAGTAGGTTACCAGTGGGGCATTCAGCTTTCT	0.636	1.06	0.275	0.241	0.437	0.157	-0.534	0.134	-0.388
TTACCAAGGTGAAAGATCGTTGATGCACGCCTTG	0.0757	0.744	0.398	-0.161	1.06	1.42	0.109	0.0935	-0.339
CAAACTAGGTCACCGGAAGGTGAAAGTCCGCATG	4.38	6.41	5.87	1.3	4.7	4.01	2.37	3.4	0.904
TCTAGCAGGCCAAAGGGTCACTCAAGAGGTACGG	4.55	4.65	4.35	0.568	4.24	2.51	-0.172	3.12	1.2
CCGACTGGGGCATAAGGCTACCATAAGCCAGCCC	0.172	-0.0263	0.171	-0.797	-0.16	-0.225	-0.406	-0.694	-0.345
CGTCAAAGTTCAACCAAGGTAACGTAAAGCACGC	4.13	5.85	6.21	4.5	4.98	5.14	1.18	4.77	4.3
CGTCAAAGTTCAACTAGGGTAACGTAAAGCACGC	4.3	5.87	6.62	4.69	5.44	5.14	0.583	5.28	4.44
ATCGAAAAGTCGAGGTGAGTATAGAGAAAGGGAA	0.0212	0.371	0.476	-0.67	0.323	1.17	0.201	-0.237	-0.198
TCTTGTTGATCAGCAGGTTAAGAAAGCTGGCCAA	0.158	-0.129	-0.598	0.635	0.257	0.181	-0.779	0.36	-0.748
CGAACTAGGTCATTGACAGGACAGTTAATAGTAA	2.42	4.65	4.41	2.52	2.86	2.77	0.893	2.16	1.27
GCTGCTAGGTCAACTGATCGTCAGCTAAAGCTCG	3.16	4.5	5.79	1.38	2.8	2.73	0.546	1.13	-0.532
ACTTATGGGTCAACGAGGTTATAGCACGCGTATA	3.67	5.04	5.1	1.92	5.18	3.79	1.03	7.43	2.82
